Data: ChEMBL document CHEMBL1961873, “Compounds: GSK PKIS; Assays: Nanosyn kinase panel” (2012)

Columns and labels:
[1] = molecular target: Mitogen-activated protein kinase 3 (Homo sapiens) (UniProt P27361); conditions: at 1 µM;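 further: values are mean percent inhibition of MAPK3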
[2] = molecular target: SRSF protein kinase 3 (Homo sapiens) (UniProt Q9UPE1); conditions: at 0.1 µM
[3] = molecular target: SRSF protein kinase 3 (Homo sapiens) (UniProt Q9UPE1); conditions: at 1 µM
[4] = molecular target: Mitogen-activated protein kinase 14 (Homo sapiens) (UniProt Q16539); conditions: at 0.1 µM
Mitogen-activated protein kinase 14 (Homo sapiens), sequence (Q16539 whole entry): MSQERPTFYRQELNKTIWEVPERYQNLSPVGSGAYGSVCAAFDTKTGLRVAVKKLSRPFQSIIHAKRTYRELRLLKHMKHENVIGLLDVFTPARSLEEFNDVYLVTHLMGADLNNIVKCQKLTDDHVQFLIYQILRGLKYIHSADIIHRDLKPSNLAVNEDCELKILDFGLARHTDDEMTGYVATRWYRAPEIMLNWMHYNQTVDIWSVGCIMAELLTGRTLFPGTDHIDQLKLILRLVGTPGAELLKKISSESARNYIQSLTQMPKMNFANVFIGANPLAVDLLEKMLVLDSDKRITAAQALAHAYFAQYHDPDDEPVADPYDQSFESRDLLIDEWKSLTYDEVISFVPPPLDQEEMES

[5] = molecular target: Mitogen-activated protein kinase 14 (Homo sapiens) (UniProt Q16539); conditions: at 1 µM
[6] = molecular target: Mitogen-activated protein kinase 11 (Homo sapiens) (UniProt Q15759); conditions: at 0.1 µM
Mitogen-activated protein kinase 11 (Homo sapiens), sequence (Q15759 whole entry): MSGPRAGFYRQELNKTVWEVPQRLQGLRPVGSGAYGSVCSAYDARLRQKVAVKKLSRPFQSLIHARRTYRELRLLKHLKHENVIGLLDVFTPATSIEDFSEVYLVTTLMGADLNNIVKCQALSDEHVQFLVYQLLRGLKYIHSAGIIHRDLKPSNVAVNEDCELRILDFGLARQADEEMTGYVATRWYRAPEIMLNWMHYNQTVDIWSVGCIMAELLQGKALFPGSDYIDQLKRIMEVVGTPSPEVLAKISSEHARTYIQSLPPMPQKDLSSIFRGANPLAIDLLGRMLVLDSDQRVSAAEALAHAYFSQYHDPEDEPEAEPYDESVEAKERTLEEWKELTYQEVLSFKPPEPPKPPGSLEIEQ

[7] = molecular target: Mitogen-activated protein kinase 11 (Homo sapiens) (UniProt Q15759); conditions: at 1 µM
[8] = molecular target: T1, Mitogen-activated protein kinase 13 (Homo sapiens) (UniProt O15264); conditions: at 0.1 µM
T1 sequence (whole entry): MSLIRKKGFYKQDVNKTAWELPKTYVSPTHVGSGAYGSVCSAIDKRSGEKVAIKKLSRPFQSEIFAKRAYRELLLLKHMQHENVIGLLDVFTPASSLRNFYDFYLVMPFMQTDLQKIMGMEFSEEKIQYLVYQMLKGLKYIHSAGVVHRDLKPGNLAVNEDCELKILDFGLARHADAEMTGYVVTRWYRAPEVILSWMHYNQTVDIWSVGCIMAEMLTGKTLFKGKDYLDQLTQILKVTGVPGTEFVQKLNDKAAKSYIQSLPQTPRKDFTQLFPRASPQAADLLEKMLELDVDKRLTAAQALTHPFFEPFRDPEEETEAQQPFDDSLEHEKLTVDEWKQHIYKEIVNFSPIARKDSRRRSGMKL

[9] = molecular target: T1, Mitogen-activated protein kinase 13 (Homo sapiens); conditions: at 1 µM
[10] = molecular target: T2, Mitogen-activated protein kinase 12 (Homo sapiens) (UniProt P53778); conditions: at 0.1 µM
T2 sequence (whole entry): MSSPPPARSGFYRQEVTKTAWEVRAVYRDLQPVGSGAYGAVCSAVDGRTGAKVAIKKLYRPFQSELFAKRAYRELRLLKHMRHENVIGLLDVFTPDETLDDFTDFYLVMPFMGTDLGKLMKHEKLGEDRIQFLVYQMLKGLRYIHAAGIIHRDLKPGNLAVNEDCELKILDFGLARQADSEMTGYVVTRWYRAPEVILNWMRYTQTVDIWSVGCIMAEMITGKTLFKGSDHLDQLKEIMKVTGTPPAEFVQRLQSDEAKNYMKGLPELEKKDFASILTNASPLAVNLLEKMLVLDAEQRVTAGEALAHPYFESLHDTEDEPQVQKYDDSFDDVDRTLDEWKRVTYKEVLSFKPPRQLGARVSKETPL

[11] = molecular target: T2, Mitogen-activated protein kinase 12 (Homo sapiens); conditions: at 1 µM
[12] = molecular target: SRSF protein kinase 1 (Homo sapiens) (UniProt Q96SB4); conditions: at 0.1 µM
SRSF protein kinase 1 (Homo sapiens), sequence (Q96SB4 whole entry, canonical isoform): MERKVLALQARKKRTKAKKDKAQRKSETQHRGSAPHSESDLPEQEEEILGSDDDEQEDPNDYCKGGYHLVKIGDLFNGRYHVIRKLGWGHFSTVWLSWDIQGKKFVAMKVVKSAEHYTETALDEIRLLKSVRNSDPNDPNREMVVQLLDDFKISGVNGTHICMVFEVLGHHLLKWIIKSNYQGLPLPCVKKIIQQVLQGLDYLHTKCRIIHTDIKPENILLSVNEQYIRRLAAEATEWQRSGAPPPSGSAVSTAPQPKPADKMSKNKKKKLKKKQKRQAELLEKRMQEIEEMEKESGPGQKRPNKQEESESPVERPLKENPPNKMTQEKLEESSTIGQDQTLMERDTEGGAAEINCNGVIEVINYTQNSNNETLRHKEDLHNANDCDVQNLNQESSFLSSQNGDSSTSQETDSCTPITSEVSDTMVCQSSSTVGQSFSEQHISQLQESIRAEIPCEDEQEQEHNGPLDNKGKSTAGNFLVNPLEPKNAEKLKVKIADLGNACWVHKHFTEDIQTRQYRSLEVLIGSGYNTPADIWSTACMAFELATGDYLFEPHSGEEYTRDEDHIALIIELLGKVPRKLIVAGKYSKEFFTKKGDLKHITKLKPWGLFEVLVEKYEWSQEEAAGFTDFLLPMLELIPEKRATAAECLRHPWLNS

[13] = molecular target: SRSF protein kinase 1 (Homo sapiens) (UniProt Q96SB4); conditions: at 1 µM
[14] = molecular target: Phosphatidylinositol 4,5-bisphosphate 3-kinase catalytic subunit alpha isoform (Homo sapiens) (UniProt P42336); conditions: at 0.1 µM
Phosphatidylinositol 4,5-bisphosphate 3-kinase catalytic subunit alpha isoform (Homo sapiens), sequence (P42336 whole entry, canonical isoform): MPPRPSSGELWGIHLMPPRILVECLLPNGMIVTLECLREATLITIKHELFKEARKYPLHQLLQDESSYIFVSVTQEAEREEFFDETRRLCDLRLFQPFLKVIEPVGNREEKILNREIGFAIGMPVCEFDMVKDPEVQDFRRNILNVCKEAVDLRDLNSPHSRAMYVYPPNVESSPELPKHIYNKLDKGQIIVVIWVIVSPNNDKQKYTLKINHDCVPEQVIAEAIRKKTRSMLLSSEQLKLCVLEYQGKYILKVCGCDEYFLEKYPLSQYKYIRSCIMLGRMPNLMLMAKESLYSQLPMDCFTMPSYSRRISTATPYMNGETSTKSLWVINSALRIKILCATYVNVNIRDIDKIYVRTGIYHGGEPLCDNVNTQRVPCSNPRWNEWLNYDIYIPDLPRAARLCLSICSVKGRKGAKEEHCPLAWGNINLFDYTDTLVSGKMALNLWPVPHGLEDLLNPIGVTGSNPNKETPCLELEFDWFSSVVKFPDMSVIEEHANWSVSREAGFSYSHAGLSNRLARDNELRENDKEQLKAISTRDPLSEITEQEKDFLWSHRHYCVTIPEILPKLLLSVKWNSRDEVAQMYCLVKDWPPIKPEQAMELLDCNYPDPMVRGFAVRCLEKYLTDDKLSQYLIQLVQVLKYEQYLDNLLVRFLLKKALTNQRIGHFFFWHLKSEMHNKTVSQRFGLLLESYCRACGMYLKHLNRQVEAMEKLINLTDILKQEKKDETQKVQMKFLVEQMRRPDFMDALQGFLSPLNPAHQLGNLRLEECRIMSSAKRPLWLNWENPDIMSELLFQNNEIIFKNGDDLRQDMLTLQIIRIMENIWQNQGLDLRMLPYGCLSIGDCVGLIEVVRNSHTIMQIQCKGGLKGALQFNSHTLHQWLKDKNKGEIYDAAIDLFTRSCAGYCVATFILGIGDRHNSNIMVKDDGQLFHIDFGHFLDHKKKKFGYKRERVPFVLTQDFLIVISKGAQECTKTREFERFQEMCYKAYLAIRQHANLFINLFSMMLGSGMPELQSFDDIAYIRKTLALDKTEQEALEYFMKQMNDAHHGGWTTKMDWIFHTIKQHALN

[15] = molecular target: Phosphatidylinositol 4,5-bisphosphate 3-kinase catalytic subunit alpha isoform (Homo sapiens) (UniProt P42336); conditions: at 1 µM
[16] = molecular target: T3, Phosphatidylinositol 4,5-bisphosphate 3-kinase catalytic subunit delta isoform (Homo sapiens) (UniProt O00329); conditions: at 0.1 µM
T3 sequence (whole entry): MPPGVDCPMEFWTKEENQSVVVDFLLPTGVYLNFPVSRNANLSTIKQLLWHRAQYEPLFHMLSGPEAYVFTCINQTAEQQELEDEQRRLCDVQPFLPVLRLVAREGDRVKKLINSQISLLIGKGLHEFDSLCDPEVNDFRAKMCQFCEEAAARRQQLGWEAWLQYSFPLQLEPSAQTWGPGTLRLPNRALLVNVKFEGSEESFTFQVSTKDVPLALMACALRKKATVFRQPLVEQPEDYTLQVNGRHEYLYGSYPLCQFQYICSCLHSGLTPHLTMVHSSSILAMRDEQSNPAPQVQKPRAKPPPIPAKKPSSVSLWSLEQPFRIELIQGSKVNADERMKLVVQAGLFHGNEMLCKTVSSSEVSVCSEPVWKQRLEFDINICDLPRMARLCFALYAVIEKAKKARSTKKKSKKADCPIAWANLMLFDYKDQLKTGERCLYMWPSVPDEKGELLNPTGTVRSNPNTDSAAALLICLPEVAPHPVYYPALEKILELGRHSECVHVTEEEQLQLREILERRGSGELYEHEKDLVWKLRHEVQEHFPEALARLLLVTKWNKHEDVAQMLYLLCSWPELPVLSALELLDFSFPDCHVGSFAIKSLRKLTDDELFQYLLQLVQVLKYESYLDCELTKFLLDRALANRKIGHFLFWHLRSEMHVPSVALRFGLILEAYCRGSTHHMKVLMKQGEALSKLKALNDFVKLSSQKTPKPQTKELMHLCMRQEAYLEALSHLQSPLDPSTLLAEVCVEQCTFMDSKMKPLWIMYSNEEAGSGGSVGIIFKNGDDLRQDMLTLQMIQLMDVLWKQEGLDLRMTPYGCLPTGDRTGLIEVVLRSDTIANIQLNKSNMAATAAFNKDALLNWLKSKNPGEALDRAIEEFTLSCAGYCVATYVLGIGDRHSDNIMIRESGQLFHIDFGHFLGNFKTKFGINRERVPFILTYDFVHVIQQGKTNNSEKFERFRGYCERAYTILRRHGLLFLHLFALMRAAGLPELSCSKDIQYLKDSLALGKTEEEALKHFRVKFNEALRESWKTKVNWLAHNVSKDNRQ

[17] = molecular target: T3, Phosphatidylinositol 4,5-bisphosphate 3-kinase catalytic subunit delta isoform (Homo sapiens); conditions: at 1 µM
[18] = molecular target: Phosphatidylinositol 4-kinase beta (Homo sapiens) (UniProt Q9UBF8); conditions: at 0.1 µM
Phosphatidylinositol 4-kinase beta (Homo sapiens), sequence (Q9UBF8 2-816 limits assumed): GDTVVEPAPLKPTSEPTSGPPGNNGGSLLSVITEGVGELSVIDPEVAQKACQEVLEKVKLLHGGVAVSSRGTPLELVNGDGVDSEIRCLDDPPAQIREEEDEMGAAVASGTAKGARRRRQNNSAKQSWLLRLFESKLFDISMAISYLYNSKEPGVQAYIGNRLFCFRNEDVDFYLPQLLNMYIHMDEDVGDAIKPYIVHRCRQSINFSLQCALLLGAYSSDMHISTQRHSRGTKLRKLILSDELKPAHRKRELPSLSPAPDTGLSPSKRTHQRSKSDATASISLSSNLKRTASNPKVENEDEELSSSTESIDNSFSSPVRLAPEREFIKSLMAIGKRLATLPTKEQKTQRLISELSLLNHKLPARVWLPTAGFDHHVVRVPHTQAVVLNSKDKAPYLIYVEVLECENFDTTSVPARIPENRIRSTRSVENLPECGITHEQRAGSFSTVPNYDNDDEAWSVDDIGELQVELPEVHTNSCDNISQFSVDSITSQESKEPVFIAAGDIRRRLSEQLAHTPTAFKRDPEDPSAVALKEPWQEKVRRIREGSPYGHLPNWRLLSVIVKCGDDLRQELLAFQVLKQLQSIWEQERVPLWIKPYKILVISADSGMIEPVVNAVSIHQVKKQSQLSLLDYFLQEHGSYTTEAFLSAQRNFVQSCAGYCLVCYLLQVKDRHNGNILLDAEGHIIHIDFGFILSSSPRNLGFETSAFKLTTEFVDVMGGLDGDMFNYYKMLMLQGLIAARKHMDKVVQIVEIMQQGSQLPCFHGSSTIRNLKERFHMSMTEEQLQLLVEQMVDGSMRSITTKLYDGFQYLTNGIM

[19] = molecular target: Phosphatidylinositol 4-kinase beta (Homo sapiens) (UniProt Q9UBF8); conditions: at 1 µM
[20] = molecular target: Sphingosine kinase 1 (Homo sapiens) (UniProt Q9NYA1); conditions: at 0.1 µM;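 further: mean percent inhibition of SPHK1 activity, measured within the GSK PKIS screening panel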
Sphingosine kinase 1 (Homo sapiens), sequence (Q9NYA1 whole entry): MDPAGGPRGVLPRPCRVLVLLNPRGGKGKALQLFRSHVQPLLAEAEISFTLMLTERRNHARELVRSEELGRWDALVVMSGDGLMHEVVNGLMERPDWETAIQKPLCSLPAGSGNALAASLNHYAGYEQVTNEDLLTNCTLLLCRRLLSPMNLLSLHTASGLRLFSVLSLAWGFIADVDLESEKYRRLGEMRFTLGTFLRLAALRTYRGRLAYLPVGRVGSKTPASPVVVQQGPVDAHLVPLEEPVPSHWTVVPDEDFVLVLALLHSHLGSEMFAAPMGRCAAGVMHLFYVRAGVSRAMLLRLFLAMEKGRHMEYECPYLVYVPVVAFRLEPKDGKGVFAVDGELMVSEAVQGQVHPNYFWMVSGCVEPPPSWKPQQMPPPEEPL

Mitogen-activated protein kinase 3 (Homo sapiens), sequence (P27361 whole entry): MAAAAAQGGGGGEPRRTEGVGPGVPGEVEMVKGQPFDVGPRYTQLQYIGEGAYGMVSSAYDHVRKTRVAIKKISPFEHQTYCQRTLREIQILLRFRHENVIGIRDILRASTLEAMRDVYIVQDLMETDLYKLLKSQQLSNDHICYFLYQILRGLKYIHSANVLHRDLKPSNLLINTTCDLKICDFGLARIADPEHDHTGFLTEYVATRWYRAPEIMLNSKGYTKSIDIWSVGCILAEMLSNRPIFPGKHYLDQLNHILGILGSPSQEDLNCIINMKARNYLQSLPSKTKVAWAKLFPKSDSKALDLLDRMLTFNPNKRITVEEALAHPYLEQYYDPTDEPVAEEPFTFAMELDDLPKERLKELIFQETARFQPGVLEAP
SRSF protein kinase 3 (Homo sapiens), sequence (Q9UPE1 whole entry): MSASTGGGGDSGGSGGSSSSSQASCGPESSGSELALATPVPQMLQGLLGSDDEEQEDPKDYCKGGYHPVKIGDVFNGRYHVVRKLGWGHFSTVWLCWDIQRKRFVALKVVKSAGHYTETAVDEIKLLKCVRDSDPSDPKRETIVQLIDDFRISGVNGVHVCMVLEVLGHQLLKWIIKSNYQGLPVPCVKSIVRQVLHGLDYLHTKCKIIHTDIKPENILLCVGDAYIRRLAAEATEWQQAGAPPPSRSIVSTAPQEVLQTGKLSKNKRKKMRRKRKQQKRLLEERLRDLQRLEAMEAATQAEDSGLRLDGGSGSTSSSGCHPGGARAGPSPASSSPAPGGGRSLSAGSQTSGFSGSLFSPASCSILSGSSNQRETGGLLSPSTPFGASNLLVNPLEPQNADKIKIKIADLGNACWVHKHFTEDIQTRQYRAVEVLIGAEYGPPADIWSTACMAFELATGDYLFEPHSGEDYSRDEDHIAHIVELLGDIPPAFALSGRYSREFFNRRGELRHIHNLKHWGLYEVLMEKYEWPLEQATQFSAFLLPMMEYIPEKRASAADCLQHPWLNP

SMILES	inhibition [1]	inhibition [2]	inhibition [3]	inhibition [4]	inhibition [5]	inhibition [6]	inhibition [7]	inhibition [8]	inhibition [9]	inhibition [10]	inhibition [11]	inhibition [12]	inhibition [13]	inhibition [14]	inhibition [15]	inhibition [16]	inhibition [17]	inhibition [18]	inhibition [19]	inhibition [20]
NS(=O)(=O)c1ccc(N/N=C2\C(=O)Nc3ccc(-c4cnco4)cc32)cc1	3.04%	-2.14%	-0.18%	2.88%	2.83%	0.43%	2.84%	2.15%	2.61%	2.22%	5.43%	-1.9%	-0.75%	1.34%	-0.11%	0.72%	-0.54%	1.44%	2.18%	-0.25%
CS(=O)(=O)CCNCc1cc(-c2cc3c(Nc4ccc(OCc5cccc(F)c5)c(Cl)c4)ncnc3s2)cs1	4.92%	0.81%	-0.39%	7.29%	8.32%	1.8%	3.36%	5.45%	6.67%	4.58%	6%	-3.5%	-2.78%	4.7%	5.78%	0.67%	7.33%	-1.24%	3.94%	1.57%
c1ccc(Oc2ccc(Nc3ncc(-c4ccccc4)o3)cc2)cc1	1.29%	0.57%	0.33%	5.45%	8.09%	-0.05%	4.25%	1.2%	0.96%	-0.32%	1.07%	-0.83%	0.96%	4.13%	5.69%	6.64%	7.88%	2.11%	4.73%	0.41%
O=C(Nc1n[nH]c2cc(-c3ccccc3)ccc12)C1CC1	4.97%	-0.47%	-0.2%	4.83%	11.2%	4.66%	6.34%	3.31%	5.86%	6.09%	3.52%	-1.71%	-1.41%	2.18%	4.34%	1.72%	4.03%	-5.9%	0.66%	-0.8%
O=C(Nc1n[nH]c2nc(-c3ccc(O)cc3)c(Br)cc12)C1CC1	5.57%	-1.04%	7.81%	6.42%	16%	11.1%	38.8%	8.19%	32.6%	1.76%	16.6%	-0.67%	0.36%	6.93%	6%	3.58%	6.8%	-5.7%	3.27%	-0.06%
COc1cc2ncn(-c3cc(OCc4ccccc4C(F)(F)F)c(C(C)=O)s3)c2cc1OC	3.87%	-2.61%	1.07%	4.86%	3.85%	5.8%	4.79%	2.82%	2.04%	2.87%	2.91%	-0.85%	-1.87%	1.72%	2.65%	1.03%	1.51%	1.58%	-4.62%	-1.64%
CN(c1ccc(NC(=O)Nc2c(Cl)cccc2Cl)cc1)c1ccnc(Nc2cccc(CS(C)(=O)=O)c2)n1	4.66%	0.97%	2.4%	2.39%	3.34%	1.5%	4.6%	1.53%	1.46%	-0.44%	-0.86%	-0.25%	2.16%	0.53%	-1.22%	0.12%	-1.62%	3.66%	3.73%	-0.6%
c1ccc(-c2n[nH]cc2-c2ccnc(-c3ccc(OCCN4CCOCC4)cc3)c2)nc1	-2.62%	2.38%	0.78%	3.12%	28.9%	-0.65%	5.15%	5.65%	-0.43%	3.09%	0.29%	2.99%	-0.67%	0.37%	0.17%	2.7%	3.02%	-0.93%	-1.19%	-5.06%
COc1ccc2cc(-c3c(-c4ccncc4)nc(-c4ccc(S(C)(=O)=O)cc4C)n3C)ccc2c1	2.57%	-1.96%	-4.7%	14.2%	17.3%	2.54%	11%	2.15%	5.04%	3.44%	3.33%	-2.04%	-2.87%	3.62%	3.55%	1.31%	1.59%		0.34%	2.55%
NC(=O)c1ccc(Oc2nccc(-c3c(-c4ccc(F)cc4)ncn3C3CCNCC3)n2)cc1	5.38%	1.1%	-0.11%									-2.65%	-1.89%	6.13%	8.85%	0.53%	5.87%	2.26%	2.71%	2.48%
O=C1NC(=O)C(c2cccc(Cl)c2)=C1Nc1ccc(Cl)c(C(=O)O)c1	3.9%	-2.79%	0.44%	1.44%	4.72%	3.66%	4.6%	1.21%	0.67%	5.9%	1.67%	-2.19%	-1.47%	3.63%	1.55%	1.72%	-0.43%	0.69%	-0.07%	0.25%
COC(=O)Nc1nc2ccc(Sc3ccc(NC(=O)Nc4cc(C(F)(F)F)ccc4F)cc3)cc2[nH]1	1.55%	0.07%	8.97%	5.88%	39.3%	3.62%	34.3%	1.98%	2.44%	0.78%	2.22%	-1.15%	-0.09%	-1.35%	8.27%	0.7%	10.2%	1.21%	-4.04%	0.39%
Cc1ccc(C(=O)NC(C)C)cc1-c1ccc(C(=O)NCC2CC2)cc1	-0.93%	1.71%	-0.59%			4.42%	37%	-4.48%	-4.39%	-2.72%	-1.93%	1.33%	30.8%	-2.38%	-1.61%	-1.08%	-1.45%	-3.91%	-3.13%	-0.6%
O=C1Nc2ccc(I)cc2C1=Cc1cc(Br)c(O)c(Br)c1	96.8%	3.61%	0.2%	5.09%	8.57%	1.97%	4.59%		4.77%	3.23%	6.31%	-3.87%	-2.51%	6.08%	23.5%			-3.41%	32.6%	-1.83%
